# From PubChem BioAssay
# ELG1 genotoxic: qHTS screen for small molecules that induce genotoxicity in human embryonic kidney (HEK293T) cells expressing luciferase-tagged ELG1; actives 1.3% (n = 330,000); Potency, µM (top dose mostly 46 µM), inactives show at the highest dose activity change, positive = activation, usual class: activators; HEK293T ELG1-luciferase reporter, luminescence, 16 h; further: % of control where 0% means no effect; nearly all actives have a fitted effect of over 60% in size
#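 Luminescence read-out: rising ELG1-luciferase signal, reflecting elevated ELG1 protein under genetic stress, flags genotoxic compounds. Cells were treated for 16 hr at 37 °C before ONE-Glo detection.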
# SMN2 splice up: qHTS Assay for Enhancers of SMN2 Splice Variant Expression; Potency, µM (top dose mostly 46.1 µM), for inactives: at the top dose activity change, positive = activation, most hits filed as activators; actives 2.8% (n = 210,000); AID 1458, 2008; HEK293 SMN2-luciferase splicing reporter, luminescence, 30-36 h; further: % of control where 0% means no effect; nearly all actives have a fitted effect of over 55% in size
#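 qHTS luciferase splicing reporter: luminescence rises when SMN2 exon 7 is included in transfected HEK293 cells. Compound exposure lasted 30-36 h at 37C, with 4.5 mM final sodium butyrate as control, followed by a ONE-Glo read.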
# FLuc modulator: qHTS profiling assay for firefly luciferase inhibitor/activator using purifed enzyme and Km concentrations of substrates (counterscreen for miR-21 project) | Luciferin 4-monooxygenase (Photinus pyralis), P08659 | purified FLuc, Km substrates, luminescence inhibition | Potency, µM (doses to about 57.5 µM), for the others: at the top dose activity change, negative = inhibition, most hits filed as inhibitors | actives 6.9% (n = 360,000) | AID 588342, 2011;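 further: plate controls were vehicle for no effect and reference inhibitor for full effect; nearly all actives have a fitted effect of over 55% in size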
# Target sequence (P08659 whole entry, looked up): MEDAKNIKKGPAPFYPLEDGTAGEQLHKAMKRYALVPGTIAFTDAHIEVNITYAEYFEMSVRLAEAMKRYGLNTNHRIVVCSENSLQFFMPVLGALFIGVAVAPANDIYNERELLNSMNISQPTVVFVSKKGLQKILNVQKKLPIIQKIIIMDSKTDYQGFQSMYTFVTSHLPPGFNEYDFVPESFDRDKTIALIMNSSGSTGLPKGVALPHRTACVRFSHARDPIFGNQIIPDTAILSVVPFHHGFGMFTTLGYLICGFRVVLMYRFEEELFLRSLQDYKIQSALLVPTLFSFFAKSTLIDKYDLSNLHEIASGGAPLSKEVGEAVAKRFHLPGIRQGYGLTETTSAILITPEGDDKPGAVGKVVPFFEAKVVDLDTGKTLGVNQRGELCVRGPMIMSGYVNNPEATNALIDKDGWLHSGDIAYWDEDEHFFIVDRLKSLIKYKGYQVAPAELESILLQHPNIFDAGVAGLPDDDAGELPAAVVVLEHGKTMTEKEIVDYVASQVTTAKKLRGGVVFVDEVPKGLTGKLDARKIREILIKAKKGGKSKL
#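 Purified P. pyralis luciferase (10nM final) with 10uM D-luciferin and 10uM ATP (Km levels) in 50mM Tris acetate pH 7.5, 10mM Mg acetate, 0.01% Tween-20, 0.05% BSA; qHTS 6-point titration, ~60 µM downward; luminescence read.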
# NPC1 promoter act: qHTS Assay for NPC1 Promoter Activators. Potency, µM (top dose mostly 9.22 µM), for inactives: at the top dose activation, hits mostly activators. Huh7 NPC1 promoter luciferase reporter, 24 h. actives 2.4% (n = 320,000); further: % of control where 0% means no effect; nearly all actives have a fitted effect of over 60% in size
#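 Luminescence from an NPC1 promoter-driven luciferase reporter in stably transfected Huh7 cells was measured after 24 h compound treatment at 37 °C, followed by 10 min ambient incubation with luciferase detection reagent.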
# Rab9 prom act: qHTS Assay for Rab9 Promoter Activators. Huh7 Rab9 promoter-luciferase reporter, luminescence, 24 h. actives 2.8% (n = 320,000). Potency, µM (doses to about 9.22 µM), for the others: top-dose activation, negative = inhibition, hits mostly activators; further: % of control where 0% means no effect; nearly all actives have a fitted effect of over 60% in size
#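 Quantitative HTS format; Huh7 Rab9-luciferase reporter cells (1500/well) receive compound 2 h post-plating, incubate 24 h at 37 °C, then get luciferase reagent for 10 min before luminescence reading.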
# Active calls of the source: *; ? = inconclusive; / = not tested or not shown; ! = not confirmed by another sample; [ ] = dose if it differs, or a comment. Rows were chosen to be rich in hits. Some 7.5% of all compounds tested hit in one or more screens of this group. The call rests on the fitted dose curve; in most records, active means well fitted curve in the direction sought with a large enough effect; inconclusive means small, poorly fitted or top-dose-only effect, or another doubt; inactive means no such curve, though single readings can be large; an effect the other way counts as inactive or inconclusive. Potency means the concentration at half of the fitted maximal effect.
SMILES,ELG1 genotoxic,SMN2 splice up,FLuc modulator,NPC1 promoter act,Rab9 prom act
O=C(CSc1ccccn1)Nc1ccc2c(c1)C(=O)c1ccccc1C2=O,16µM*,10µM*,?,2.8µM*,4µM*
Cc1cc(C)n(-c2ccc(C(=O)NCc3cccs3)cc2)n1,-3%,13%,-2%,5%,6%
O=S(=O)(/N=C(/NC(=S)Nc1ccccc1)c1ccccc1)c1ccc(Cl)cc1,?,/,24µM*,22%,27%
O=C(NCCc1ccccc1)c1cnc(Cl)c(Cl)c1,13%,/,24µM*,19%,14%
O=C(NCC1CCCO1)C1CCCN(S(=O)(=O)c2cc(Cl)ccc2Cl)C1 (centres undefined),-1%,/,-1%,-3%,13%
COc1ccc(NCc2c(O)ccc3ccccc23)cc1,/,-10%[9.22 µM],/,/,/
COc1ccc(NC(=O)Nc2cc(C)ccc2OC)cc1,21%,-10%,?,0%,-5%
Cc1noc(C)c1COc1ccc(C(=O)N2CCCC(C(F)(F)F)C2)cc1 (centres undefined),2%,/,3%,1%,0%
CC(=C\c1ccccc1)/C=C1/SC(=S)N(CCC(=O)Nc2ccccn2)C1=O,4%,/,-16%,-1%,0%
Cc1nc(NCCc2ccccc2)sc1C(=O)N(C)C,?,/,-19%,?,29%
Cc1ccnc(Nc2nc(-c3ccc(O)c(O)c3)cs2)c1,5.8µM*,/,6µM*,?,-4%
Cc1cccc(Nc2nnc(SCC(=O)NC(=O)CN3CCCC3=O)s2)c1,7%,/,9.5µM*,-1%,-5%
Cn1cccc1/C=N/NC(=O)c1sc2ccccc2c1Cl,14%,0%,2.7µM*,?,?
CN(C)CCNC(=S)Nc1ccc(-c2nc3ccccc3[nH]2)cc1,18%,11µM*,9.5µM*,2.2µM*,1.6µM*
O=C(CN1CCCCC1)Nc1nc(-c2ccc(Cl)cc2)cs1,7%,/,17µM*,1%,1%
COc1ccc(C/C(O)=C(\C#N)c2nc3ccccc3s2)cc1,-8%,-45%,?,-4%,-3%[1.84 µM]
CCOc1ccccc1NC(=O)CSc1nc2ccccc2c(=O)n1CC1CCCO1 (centres undefined),0%,/,1%,-1%,4%
COc1cccc(C(=O)Nc2ccc(C3CC3(Cl)Cl)cc2)c1 (centres undefined),?,13µM*,2.7µM*,2.2µM*,1.1µM*
CCn1nc(C)c(/C=N/NC(=O)c2nc3nc(C)cc(C)n3n2)c1C,-2%,/,1%,-5%,-7%
CCCCC1=CC2=C(OC(C)=O)C(=O)C(C)(OC(=O)c3ccc(Cl)nc3)C(=O)C2=CO1 (centres undefined),/,-10%,/,/,/
COc1ccc(O)c(C(=O)CC(=O)c2ccccc2)c1,?,1.8µM*,17µM*,0.71µM*,0.71µM*
Cc1[nH]n(-c2ccccc2)c(=O)c1/C=N/NC(=O)c1ccc(O)cc1O,?,/,2.1µM*,19%,11%
CSc1nc2c(c(=O)[nH]1)C(c1cccc(F)c1F)CC(=O)N2 (centres undefined),/,/,-3%,/,/
O=C(CCS(=O)(=O)c1ccccc1)Nc1ccc(S(=O)(=O)Nc2ncccn2)cc1,7%,/,-1%,-3%,1%
CC(NC(=O)C1CCN(C(=O)Nc2ccccc2)CC1)c1ccc(Cl)cc1 (centres undefined),-2%,/,-3%,-10%,-6%
SMILES,ELG1 genotoxic,SMN2 splice up,FLuc modulator,NPC1 promoter act,Rab9 prom act
O=c1c2ccccc2nnn1CSc1nnc2sc3ccccc3n12,?,2.2µM*,1.9µM*,0.4µM*,0.32µM*
Cc1nc(-c2ccc(Cl)cc2)sc1C1(C)CC(c2ccc(F)cc2)=NO1 (centres undefined),12%,/,?,14%,6%
COc1ccc(C(=O)C(OC(=O)c2ccccc2Cl)c2ccccc2)cc1 (centres undefined),?,65%,13µM*,?,4µM*
Cc1ccc(NC(=O)Nc2ccc(F)cc2)nc1,8%,25µM*,11µM*,?,4µM*
CC(C)CCn1cnc2c(oc3nc4c(cc32)CCCC4)c1=O,?,/,1.7µM*,0.5µM*,0.45µM*
CCN(C[C@H]1N[C@@](CC)(C(=O)OC)[C@H]2C(=O)N(C)C(=O)[C@@H]12)C(=O)c1ccccc1,-2%,/,/,/,/
CC1(C)CCCN(Cc2c(O)ccc3c(=O)c(-c4nc5ccccc5s4)c(N)oc23)C1,?,/,6µM*,11%,?
Cc1cccc(NS(=O)(=O)c2nnc(NC(=O)C3CCCCC3)s2)c1,-3%,/,6.7µM*!,-3%,3%
COc1ccc(Nc2nnc(SCC(=O)N3CC(=O)Nc4ccccc43)s2)cc1,-1%,/,8.5µM*,14%,15%
NS(=O)(=O)c1ccc(CNC(=O)c2ccc(S(=O)(=O)NCc3ccco3)cc2)cc1,0%,/,5%,-2%,-3%
CN(C(=O)COc1ncnc2ccccc12)C1CCCCC1,0%,/,/,/,/
CCCCN(CCCNC(=O)CN1C(=O)COc2ccc(S(=O)(=O)N3CCC(C)CC3)cc21)Cc1ccccc1,1%,/,2%,-2%,-5%
CC(C)Cn1[nH]c2c3c(ccc2c1=O)C(=O)c1ccccc1C3=O,3%,-69%,?,2%,-5%
CC1CCc2sc(C(=O)NC3CCCCC3)cc2C1 (centres undefined),?,/,?,1.8µM*,3.5µM*
COc1ccc2c(c1)CC/C2=N\OC(=O)c1ccccc1OC,?,-1%,3µM*,-4%,22%
O=C(Nc1nnc(-c2ccc(Br)cc2)o1)c1ccco1,6%,/,2.7µM*,22%,?
Cc1ccc(NS(=O)(=O)c2c(C(=O)N3CCCC3)c(C)n(C)c2C)cc1,0%[9.26 µM],/,0%,-4%,0%
COc1ccc(NC(=O)Cc2c(SC)c3ccccc3n2Cc2ccccc2)cc1,2%,-48%,-3%,-2%,-2%
CC(C)CC(=O)/C=C/n1c(=S)oc2ccccc21,-16%,-68%,0.95µM*,-32%,-46%
c1ccc2nc3c(nc2c1)[nH]c1ccccc13,9.2µM*,11µM*,3.8µM*,3.2µM*,0.89µM*
O=C(COC(=O)c1ccccc1[N+](=O)[O-])c1ccc2c(c1)OCO2,?,/,0.019µM*,0.32µM*,0.32µM*
O=C1c2cccnc2-c2ncccc21,4%,7%,-1%,3%,7%
COc1cc(NC(=O)c2ccc3snnc3c2)cc(OC)c1,13%,/,?,?,11%
